Results taken from PubChem BioAssay (Tox21).
A number with no mark means an inactive call. Records with an inconclusive call do not appear. A call without a number means that no potency is given here. Calls of active or inactive are those of the source. Calls come from the whole dose curve; as a rule, active = well fitted curve in the direction sought with a large enough effect in the repeat runs; inconclusive = weak or mixed curves; inactive = no such curve, though single readings can be large; an effect the other way counts as inactive or inconclusive.

Assays:
[1] = A CellTox Green Cytotoxicity Assay to monitor cytotoxicity in HEK293 cells - 32 hour (AID 1224881); note: nearly all actives have a fitted effect of over 40% in size
In short: (§1)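 Cytotoxicity was tracked continuously in HEK293 cells by a DNA-binding dye excluded from viable cells. Compounds were transferred in DMSO 5 h after seeding; fluorescence was recorded at intervals up to 40 h.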

[2] = A CellTox Green Cytotoxicity Assay to monitor cytotoxicity in HepG2 cells - 0 hour (AID 1224882); note: nearly all actives have a fitted effect of over 35% in size; note: potency is the fitted concentration of half-maximal effect
In short: (§2)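 Real-time, homogeneous cytotoxicity readout: dead-cell DNA staining by CellTox Green in HepG2 monolayers, fluorescence measured at timed intervals up to 40 h of continuous compound exposure.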

[3] = A CellTox Green Cytotoxicity Assay to monitor cytotoxicity in HEK293 cells - 8 hour (AID 1224884); note: nearly all actives have a fitted effect of over 35% in size; note: potency is the fitted concentration of half-maximal effect
In short: as §1

[4] = qHTS RealTime-Glo MT Cell Viability Assay in HepG2 cells - 16 hour (AID 1224885); note: nearly all actives have a fitted effect of over 50% in size
In short: (§3)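 Tox21 10K library screened in qHTS format on HepG2 cells carrying RealTime-Glo reagents. Compounds were added after a 5 h preincubation, and the luminescent signal from continuous culture was measured repeatedly during 40 h treatment.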

[5] = A CellTox Green Cytotoxicity Assay to monitor cytotoxicity in HEK293 cells - 16 hour (AID 1224888); note: nearly all actives have a fitted effect of over 35% in size; note: potency is the fitted concentration of half-maximal effect
In short: as §1

[6] = qHTS RealTime-Glo MT Cell Viability Assay in HepG2 cells - 0 hour (AID 1224889); note: nearly all actives have a fitted effect of over 50% in size; note: potency is the fitted concentration of half-maximal effect
In short: as §3

[7] = A CellTox Green Cytotoxicity Assay to monitor cytotoxicity in HepG2 cells - 8 hour (AID 1224890); note: nearly all actives have a fitted effect of over 45% in size; note: potency is the fitted concentration of half-maximal effect
In short: as §2

[8] = qHTS RealTime-Glo MT Cell Viability Assay in HEK293 cells - 24 hour (AID 1224886); note: nearly all actives have a fitted effect of over 50% in size; note: potency is the fitted concentration of half-maximal effect; for activity change, negative = cytotoxicity: top concentration of the series differs between compounds
In short: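 Luminescence generated by NanoLuc from substrate produced by living HEK293 cells served as the viability signal. Each value reflects the reading at its stated time point during continuous 40 h compound exposure at 37 C.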

[9] = qHTS RealTime-Glo MT Cell Viability Assay in HEK293 cells - 8 hour (AID 1224887); note: top concentration of the series differs between compounds; nearly all actives have a fitted effect of over 50% in size
In short: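 Nonlytic bioluminescent viability monitoring. HEK293 at 600 cells/well with reagent; 5 h settle; compound transfer by pintool; plates held at 37 C and read at set time points.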

[10] = A CellTox Green Cytotoxicity Assay to monitor cytotoxicity in HepG2 cells - 32 hour (AID 1224883); note: nearly all actives have a fitted effect of over 50% in size; note: potency is the fitted concentration of half-maximal effect
In short: as §2

SMILES	Potency [1]	Potency [2]	Potency [3]	Potency [4]	Potency [5]	Potency [6]	Potency [7]	Potency [8]	Potency [9]	Potency [10]	activity change, negative = cytotoxic [4]	activity change, negative = cytotoxicity [8]	activity change, negative = cytotoxicity [9]
OC12N=C(c3ccccc3)SC1Cc1cc(Cl)ccc12 (stereo not given)	inactive	inactive	inactive	inactive	inactive	inactive	inactive	–	–	–	–	–	–
CCCCOC(=O)CC	inactive	inactive	inactive	–	inactive	inactive	inactive	inactive	inactive	–	–	–	–
Cc1cc(-n2nc3ccc(Cl)cc3n2)c(O)c(C(C)(C)C)c1	–	inactive	inactive	inactive	inactive	inactive	inactive	inactive	inactive	inactive	–	–	–
O=C(O)CN(CCN(CC(=O)O)CC(=O)O)CC(=O)O	–	1.74 µM (active)	1.96 µM (active)	–	1.96 µM (active)	–	1.74 µM (active)	–	–	1.74 µM (active)	-5.14% [at 2.72 µM]	5.68% [at 2.72 µM]	-1.21% [at 2.72 µM]
Nc1nc2c(ncn2COCCO)c(=O)[nH]1	–	inactive	inactive	inactive	inactive	inactive	inactive	inactive	inactive	inactive	–	–	–
CN1CCCCC1CCN1c2ccccc2Sc2ccc(S(C)=O)cc21 (stereo not given)	inactive	inactive	inactive	inactive	inactive	inactive	inactive	–	inactive	–	–	–	–
CCCC(=O)OCOC(=O)C1=C(C)NC(C)=C(C(=O)OC)C1c1cccc(Cl)c1Cl (stereo not given)	–	inactive	inactive	inactive	inactive	10.7 µM (active)	inactive	inactive	–	inactive	–	–	–
OCC(F)(F)F	–	inactive	inactive	inactive	inactive	–	inactive	inactive	inactive	inactive	–	–	–
C#Cc1ccc(-c2ccccc2F)cc1	–	inactive	inactive	inactive	inactive	inactive	inactive	inactive	–	inactive	–	–	–
C=CC(C)(CCC=C(C)C)OC=O (stereo not given)	–	inactive	inactive	inactive	inactive	inactive	inactive	inactive	–	inactive	–	–	–
Cc1nc(-c2ccc(Cl)cc2)oc1COC(C)(C)C(=O)O	–	inactive	inactive	inactive	inactive	inactive	inactive	inactive	inactive	inactive	–	–	–
Cc1cccc2cccnc12	–	inactive	inactive	inactive	inactive	inactive	inactive	inactive	inactive	inactive	–	–	–
O=c1c(O)c(-c2ccc(O)cc2O)oc2cc(O)cc(O)c12	inactive	inactive	inactive	–	inactive	–	inactive	inactive	inactive	–	–	–	–
CCc1oc2ccccc2c1C(=O)c1cc(I)c(O)c(I)c1	–	inactive	inactive	inactive	inactive	inactive	inactive	inactive	–	inactive	–	–	–
CC1=Nc2ccccc2C1(C)C	inactive	–	inactive	–	inactive	–	–	inactive	inactive	43.7 µM (active)	–	–	–
C=C(C)C(=O)OCCCCCCCCCC	–	inactive	inactive	inactive	–	–	inactive	inactive	inactive	inactive	–	–	–
O=[N+]([O-])c1cccc(C(F)(F)F)c1	–	inactive	inactive	inactive	inactive	–	inactive	inactive	–	inactive	–	–	–
OC1CCC(C2CCCCC2)CC1 (stereo not given)	inactive	inactive	inactive	–	inactive	inactive	inactive	inactive	–	–	–	–	–
CC(N=C(NC#N)Nc1ccncc1)C(C)(C)C (stereo not given)	–	inactive	inactive	inactive	inactive	inactive	inactive	inactive	–	inactive	–	–	–
COc1ccc(NC(=O)CC(C)=O)cc1	–	inactive	inactive	inactive	–	inactive	inactive	inactive	inactive	inactive	–	–	–
C#C[C@]1(O)CC[C@H]2[C@@H]3[C@H](C)CC4=C(CCC(=O)C4)[C@H]3CC[C@@]21C	–	inactive	inactive	inactive	inactive	inactive	inactive	inactive	inactive	inactive	–	–	–
O=C(O)CCN(C1(C(=O)NO)CCCC1)S(=O)(=O)c1ccc(Oc2ccc(F)cc2)cc1	–	inactive	inactive	inactive	inactive	–	inactive	inactive	inactive	inactive	–	–	–
OC[C@H]1O[C@H](O[C@H]2O[C@H](CO)[C@@H](O)[C@H](O)[C@H]2O)[C@H](O)[C@@H](O)[C@@H]1O	–	inactive	inactive	inactive	inactive	inactive	inactive	inactive	inactive	inactive	–	–	–
CC[C@H](C)COC(=O)/C=C/c1ccc(N=Cc2ccc(OC)cc2)cc1	–	inactive	inactive	inactive	inactive	inactive	inactive	21.8 µM (active)	–	–	–	–	–
